# This is a sample that favours compounds with a hit; in the whole collection about 10% have one here.
# CCT modulator – changes cytosolic chaperonin activity. activity change, % (no concentration beside the values), hits read low. purified chaperonin ATPase assay, HTRF ADP detection, 30 min. AID 651819. 360,000 tested, 0.3% active; in the data active = activity change below about -30%
#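 Enzyme 40 or 20 nM (batch-dependent) in Tris pH 7.4/KCl/MgCl2/DTT; cpd 76 uM single point; ATP 10 uM; 30 min 37 °C; Transcreener ADP HTRF detection, 30 min RT; ratio 665/615.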
# G9a block – G9a (human) methyltransferase inhibition | Q96KQ7 | G9a H3K9 monomethylation, AlphaScreen, 2 h | Potency, µM (titrated, usually from 102 µM), inactives show at the highest dose activity, negative = inhibition, actives largely listed as inhibitors | 350,000 tested, 8.8% active | AID 504332; note: potency is the fitted concentration of half-maximal effect; nearly all actives have a fitted effect of over 75% in size
#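 Readings reflect AlphaScreen signal from monomethyl-H3K9 antibody detection. HMT at 20 nM; substrate b-H3K9 500 nM; cofactor SAM 20 uM; 2 h RT reaction; compounds tested as titrations in qHTS with 15 min preincubation.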
# MmCpn inh – M. maripaludis TRiC chaperonin inhibition; 330,000 tested, 0.031% active; purified Mm-Cpn ATPase, ADP Transcreener TR-FRET; Potency, µM (series often up to 76.9 µM), for the others: at the highest dose activity, negative = inhibition, actives largely listed as inhibitors; note: potency is the fitted concentration of half-maximal effect; nearly all actives have a fitted effect of over 80% in size
#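 Purified archaeal Mm-CPN (25nM final) preincubated 10 min at 37degC with compound, then 10uM ATP for 30 min at 37degC; ADP measured by HTRF Transcreener TR-FRET; buffer 30 mM TRIS pH 7.4, 100mM KCl, 5mM MgCl2, 1mM DTT.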
# PLK1 PBD inh – PLK1 (human) polo-box domain binding inhibition; P53350; Plk1 PBD binding of FITC phosphopeptide, fluorescence polarization; Potency, µM, for the others: max response, negative = inhibition, hits mostly inhibitors; 360,000 tested, 2.8% active; note: potency is the fitted concentration of half-maximal effect; series mostly up to about 57 µM; nearly all actives have a fitted effect of over 65% in size
# Target sequence (P53350 whole entry, looked up, the tested form may be a part): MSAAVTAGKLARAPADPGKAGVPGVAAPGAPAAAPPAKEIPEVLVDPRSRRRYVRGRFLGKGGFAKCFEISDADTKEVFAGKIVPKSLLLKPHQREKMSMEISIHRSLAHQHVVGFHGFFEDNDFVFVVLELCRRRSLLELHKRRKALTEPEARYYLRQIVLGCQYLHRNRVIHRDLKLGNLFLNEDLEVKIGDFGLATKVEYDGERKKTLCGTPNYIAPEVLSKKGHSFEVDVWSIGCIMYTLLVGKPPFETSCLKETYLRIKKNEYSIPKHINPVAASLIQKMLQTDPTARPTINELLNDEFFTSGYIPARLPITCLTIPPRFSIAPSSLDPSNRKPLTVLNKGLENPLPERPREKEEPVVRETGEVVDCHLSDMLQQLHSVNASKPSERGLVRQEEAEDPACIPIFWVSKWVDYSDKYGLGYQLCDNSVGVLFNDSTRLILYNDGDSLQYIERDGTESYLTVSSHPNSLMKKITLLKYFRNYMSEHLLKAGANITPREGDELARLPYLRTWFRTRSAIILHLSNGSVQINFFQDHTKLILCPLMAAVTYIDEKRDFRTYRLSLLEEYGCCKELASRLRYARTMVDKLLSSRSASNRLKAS
# Sfp inh – Sfp phosphopantetheinyl transferase inhibition; Potency, µM, for inactives: largest response in the series, negative = inhibition, most hits filed as inhibitors; Biochemical Sfp PPTase activity, qHTS; 310,000 tested, 3.5% active;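 note: the enzyme is Sfp with the accession as filed and its product quenches rhodamine fluorescence; potency is the fitted concentration of half-maximal effect; 0% = enzyme reaction without inhibitor and -100% = no enzyme wells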
#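 Sfp 15 nM + cpd, 15 min RT; start w/ rhodamine-CoA 5 uM, BHQ-2-YbbR 12.5 uM (final); 50 mM Hepes pH 7.6, 10 mM MgCl2, 0.01% NP-40, 0.01% BSA; read 525/598 nm at 0 and 30 min.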
# VDR inhibitor – vitamin D3 receptor (human) inhibition; Potency, µM, without a hit: max response, negative = inhibition, usual class: inhibitors; P11473; 400,000 tested, 0.93% active; VDR-SRC2-3 peptide fluorescence polarization, 2 h; note: potency is the fitted concentration of half-maximal effect
#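 After 23 nl compound addition and a short centrifugation, plates sat for 2 hours at ambient temperature; polarization of fluorescence then indicated loss of VDR binding to peptide SRC2-3.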
# * marks the source's active call; other numbers are inactive results; ? = inconclusive; . = not tested or not shown; [ ] = another dose, or the depositor's remark. Unless noted, calls come from the whole dose curve; as a rule, active = well fitted curve in the direction sought with a large enough effect; inconclusive = small, poorly fitted or top-dose-only effect, or another doubt; inactive = no such curve, though single readings can be large; an effect the other way counts as inactive or inconclusive. Unless noted, % is set by controls: 0 for no effect and ±100 for the full control effect.
SMILES,CCT modulator,G9a block,MmCpn inh,PLK1 PBD inh,Sfp inh,VDR inhibitor
Cc1nn2c(=S)[nH]nc2[nH]c1=O,0,7.1µM*,2%,?,13µM*,0%
O=C1/C(=C/c2ccc(Cl)cc2)SC(=S)N1CCC(=O)N1CCCCC1CCO (configuration not stated),0,-26%,?,-7%,-8%,-7%
CN=C1N[C@H](c2ccccc2)N(c2ccccc2)S1,.,.,.,.,112µM*,25µM*
Clc1cccc(CNc2cc(-c3ccccc3)nc3nncn23)c1,.,5%[59 µM],.,.,.,8%
COc1cc(-c2nc(Cn3nnc(C(=O)Nc4cccc(Cl)c4)c3C)c(C)o2)cc(OC)c1OC,.,1%[59 µM],.,.,.,-15%
Nc1nn(-c2ccccc2)nc1C(=O)OCc1ccc(Cl)cc1,.,64%[59 µM],.,.,.,-11%
CCOC(=O)c1cnc2c(C)c(Cl)ccc2c1Nc1ccc(N2CCOCC2)cc1,.,7.9µM*,.,.,.,-2%
COC(=O)c1ccc(SC2CCCCC2)c([N+](=O)[O-])c1,0,16µM*,1%,-1%,0%,15%
CC(C)(C)c1csc(NC(=O)Cc2cccs2)n1,-5,50µM*,1%,-6%,5%,-6%
O=C(NCc1ccc2c(c1)OCO2)c1ccc(C2SCC(=O)N2Cc2ccco2)cc1 (configuration not stated),1,2%[12.7 µM],?,-5%,35µM*,-14%
CCOC(=O)CC1=Nc2ccccc2NC(=O)C1,-1,1%[12.7 µM],0%,1%,8%,6%
COCCNC(=O)CC(NS(=O)(=O)c1ccc(C)cc1)c1ccco1 (configuration not stated),-4,9%[2.33 µM],3%,1%,-22%,-13%
COCCCNC(=O)c1sc2nc(C)c(C(=O)Nc3ccc(C)cc3C)c(-c3ccccc3Cl)c2c1N,.,-32%[59 µM],.,.,.,-17%
CC(=O)Nc1cc(C(=O)O)ccc1S(=O)(=O)c1ccc(C)cc1,-1,50µM*,0%,-21%,1%,7%
COc1ccc(CN2CCNC(=O)C2CC(=O)NC2CCOCC2)cc1C (configuration not stated),1,40µM*,-3%,-9%,1%,2%
COc1cccc(C2CC(=O)Nc3c2c(=O)n(C)c2ncnn32)c1OC (configuration not stated),.,-14%[59 µM],.,.,.,-14%
CC(C)NC(=S)N/N=C1\CCCCc2ccccc21,-1,1%[59 µM],-1%,-22%,-1%,-15%
COc1cccc(CNC(=O)CSc2nnc(C)c3c(C)n(-c4ccccc4)nc23)c1OC,.,-15%[59 µM],.,.,.,12%
Cc1cc(C)nc(NS(=O)(=O)c2ccc(NC(=O)c3nc(SC(C)C)ncc3Cl)cc2)n1,.,0%[59 µM],.,.,.,-7%
COc1ccc(CCNC(=O)c2ccc3c(c2)nc2n3CCOC2)cc1OC,.,9%[59 µM],.,.,.,1%
COc1ccc(C2C(C#N)=C(N)Oc3c2oc(CO)cc3=O)c(OC)c1OC (configuration not stated),-34*,-13%[59 µM],1%,-1%,-4%,-3%
CCCOc1ccc(NC(=O)CC2C(=O)N(c3ccccc3)C(=O)N2Cc2ccc(F)cc2)cc1 (configuration not stated),.,-11%[59 µM],.,.,.,6%
Cc1ccccc1Oc1nc2c(C)cccn2c(=O)c1/C=C(\C#N)C(=O)Nc1c(C)n(C)n(-c2ccccc2)c1=O,-1,-5%[59 µM],-2%,-29%,?,50µM*
COc1ccc(NC(=O)CSc2nnc(NC(=O)c3ccc(S(=O)(=O)N4CCOCC4)cc3)s2)cc1,-2,0%[59 µM],3%,-7%,-15%,-6%
CCc1cccc(NC(=O)c2cn3c4c(ccc(Cl)c4c2=O)OC(C)C3)c1 (configuration not stated),.,-19%[59 µM],.,.,.,6%
SMILES,CCT modulator,G9a block,MmCpn inh,PLK1 PBD inh,Sfp inh,VDR inhibitor
CCn1nccc1C(=O)Nc1ccccc1OC,1,0%[0.501 µM],0%,10%,15%,-1%
COCCNC(=O)/C(C#N)=C/c1ccc(OC(=O)c2cccs2)c(OC)c1,4,-31%,-6%,-15%,-3%,71µM*
COc1ccc(N2CCN(S(=O)(=O)CCNC(=O)COc3ccc(Cl)cc3)CC2)cc1,-40*,24%,0%,-4%,6%,-8%
O=C(OCC(=O)N(Cc1ccccc1)Cc1ccccc1)c1ccccc1NCCO,2,40µM*,-4%,-1%,.,-2%
Cc1cccc(C)c1OCc1nc2ccccc2c(=O)n1/N=C/c1c[nH]c2ccccc12,4,-10%,1%,-2%,37%,8%
Cc1cc(C)cc(-n2nnc(-c3nc(-c4ccccc4F)no3)c2C)c1,.,-6%[59 µM],.,.,.,9%
COc1ccccc1-c1noc(CCC(=O)Nc2cc(C(F)(F)F)ccc2Cl)n1,-3,?,-3%,-2%,18µM*,-9%
O=C(O)/C=C/C(=O)NCc1ccccn1,1,45µM*,-1%,-2%,-17%,9%
COc1ccc(C(=O)N2CCCCC2CCN2CCOCC2)cc1 (configuration not stated),.,-3%[59 µM],.,.,.,11%
Clc1ccc(C2CC(c3ccco3)n3ncnc3N2)cc1Cl (configuration not stated),3,11µM*,0%,-7%,5%,-9%
O=C1c2ccccc2C(=O)N1CCc1ccccc1,2,.,.,27µM*,.,-22%
Cc1c(Cl)cccc1N1C(=O)CC(NNC(=O)c2cccnc2)C1=O (configuration not stated),0,23%[59 µM],1%,-1%,7%,-12%
CCN(CC)S(=O)(=O)c1cc(C(=O)Nc2ccccc2[N+](=O)[O-])ccc1Cl,0,28µM*,-2%,3%,1%,-12%
CC(C)CN1CCC(=O)N([C@H](CSc2ccccc2)Cc2ccccc2)CC1,-2,2%,-1%,21µM*,5%,?
CN(C)c1ccc(N=Nc2ccccc2C(=O)OCC(=O)N(C)C2CCCCC2)cc1,1,20µM*,1%,1%,-5%,-18%
CCCCC(=O)NC(c1ccc(N(CC)CC)cc1)c1ccc2cccnc2c1O (configuration not stated),-1,-10%,0%,-8%,17%,-9%
CC(CCc1ccco1)NC(=O)Cn1ncc2c1-c1ccccc1OC2 (configuration not stated),-3,?,-4%,-10%,50µM*,-12%
[O-][n+]1c2ccccc2[n+]([O-])c2cc(O)ccc21,1,1.4µM*,?,?,?,?
CC(C(=O)N1CCCC1)N1CCN(c2ccccc2O)CC1 (configuration not stated),-14,18%[0.0925 µM],1%,10%,8%,-1%

# From PubChem BioAssay
